Test results taken from PubChem BioAssay (NCATS).
Results filed as inconclusive are left out. A structure can be active in one record and inactive in another. The source made the active and inactive calls. Unless noted, calls come from the whole dose curve; as a rule, active = well fitted curve in the direction sought with a large enough effect; inconclusive = small, poorly fitted or top-dose-only effect, or another doubt; inactive = no such curve, though single readings can be large; an effect the other way counts as inactive or inconclusive.

What was measured:
[1] = target: Peptidyl-prolyl cis-trans isomerase NIMA-interacting 1 (Homo sapiens) (UniProt Q13526); assay: qHTS Validation Assay to Find Inhibitors of Pin1 (AID 504536; active = well fitted inhibition curve with a large enough effect in the polarisation, with a control signal flat, not every such curve was filed as active; the % refers to the polarisation)
Peptidyl-prolyl cis-trans isomerase NIMA-interacting 1 (Homo sapiens), sequence (Q13526 whole entry, looked up): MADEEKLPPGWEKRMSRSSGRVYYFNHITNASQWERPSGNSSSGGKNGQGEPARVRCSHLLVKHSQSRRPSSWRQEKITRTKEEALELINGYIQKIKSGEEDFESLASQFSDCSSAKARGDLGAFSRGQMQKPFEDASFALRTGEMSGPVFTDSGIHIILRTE
How it was run: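 Fluorescence polarization competition: compounds (titration) displace HiFluor-488-labeled Pin1-1b peptide from Pin1 (0.3 uM final) in pH 7.5 HEPES buffer with DTT, 10 min at room temperature; %Activity normalized to no-enzyme wells, curves fitted.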

[2] = target: Phosphoglycerate kinase, glycosomal (Trypanosoma brucei brucei) (UniProt P07378); assay: qHTS Validation Assay to Find Inhibitors of Phosphoglycerate Kinase (AID 504547)
Phosphoglycerate kinase, glycosomal (Trypanosoma brucei brucei), sequence (P07378 whole entry, looked up): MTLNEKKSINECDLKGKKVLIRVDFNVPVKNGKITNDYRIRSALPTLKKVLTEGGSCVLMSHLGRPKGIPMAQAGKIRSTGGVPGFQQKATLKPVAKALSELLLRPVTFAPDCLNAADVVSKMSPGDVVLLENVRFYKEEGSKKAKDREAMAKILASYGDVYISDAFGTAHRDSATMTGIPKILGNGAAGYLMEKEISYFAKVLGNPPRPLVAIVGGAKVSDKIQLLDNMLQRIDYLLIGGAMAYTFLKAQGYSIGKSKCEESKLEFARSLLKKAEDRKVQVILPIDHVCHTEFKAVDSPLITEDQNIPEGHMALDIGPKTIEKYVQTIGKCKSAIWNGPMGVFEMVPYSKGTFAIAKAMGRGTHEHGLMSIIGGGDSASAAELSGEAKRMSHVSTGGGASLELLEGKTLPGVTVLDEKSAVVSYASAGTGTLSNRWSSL
How it was run: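 PGK activity was coupled to GAPDH (100nM final), which generates the unstable substrate 1,3-bisphosphoglycerate in-well. Reactions ran 60 minutes at room temperature in 100mM TEA pH 7.6, 5mM MgCl2, 0.01% Tween-20, then Kinase-Glo Plus luminescence was read.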

[3] = target: phosphoglycerate mutase (Leishmania major) (UniProt Q4Q090); assay: qHTS Validation Assay to Find Inhibitors of Phosphoglycerate Mutase (AID 504548);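 note: end-point luminescence from Kinase-GloPlus after the PGAM reaction; series mostly up to about 58 µM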
phosphoglycerate mutase (Leishmania major), sequence (Q4Q090 1-553): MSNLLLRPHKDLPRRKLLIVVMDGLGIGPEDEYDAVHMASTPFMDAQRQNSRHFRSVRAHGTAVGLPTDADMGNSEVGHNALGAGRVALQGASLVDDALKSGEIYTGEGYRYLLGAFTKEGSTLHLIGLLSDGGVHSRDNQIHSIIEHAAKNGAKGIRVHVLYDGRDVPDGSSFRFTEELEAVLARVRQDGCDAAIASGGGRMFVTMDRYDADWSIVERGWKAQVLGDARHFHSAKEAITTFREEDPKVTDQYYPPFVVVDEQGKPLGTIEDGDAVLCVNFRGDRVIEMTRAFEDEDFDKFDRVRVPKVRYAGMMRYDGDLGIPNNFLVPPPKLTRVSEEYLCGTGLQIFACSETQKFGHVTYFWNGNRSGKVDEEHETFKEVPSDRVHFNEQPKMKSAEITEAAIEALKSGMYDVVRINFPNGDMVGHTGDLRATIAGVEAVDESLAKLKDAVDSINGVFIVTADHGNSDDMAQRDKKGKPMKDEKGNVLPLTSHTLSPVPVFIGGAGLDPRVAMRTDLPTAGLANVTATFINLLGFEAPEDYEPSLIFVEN
How it was run: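 Inhibition of L. major PGAM was assessed by Kinase-GloPlus luminescence following a 45-minute room-temperature reaction with enzyme at 1.25nM final.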

[4] = target: Ubiquitin carboxyl-terminal hydrolase 1 (Homo sapiens) (UniProt O94782); assay: Inhibitors of USP1/UAF1: Pilot qHTS (AID 504865); note: nearly all actives have a fitted effect of over 35% in size; note: potency is the fitted concentration of half-maximal effect
Ubiquitin carboxyl-terminal hydrolase 1 (Homo sapiens), sequence (O94782 whole entry, looked up): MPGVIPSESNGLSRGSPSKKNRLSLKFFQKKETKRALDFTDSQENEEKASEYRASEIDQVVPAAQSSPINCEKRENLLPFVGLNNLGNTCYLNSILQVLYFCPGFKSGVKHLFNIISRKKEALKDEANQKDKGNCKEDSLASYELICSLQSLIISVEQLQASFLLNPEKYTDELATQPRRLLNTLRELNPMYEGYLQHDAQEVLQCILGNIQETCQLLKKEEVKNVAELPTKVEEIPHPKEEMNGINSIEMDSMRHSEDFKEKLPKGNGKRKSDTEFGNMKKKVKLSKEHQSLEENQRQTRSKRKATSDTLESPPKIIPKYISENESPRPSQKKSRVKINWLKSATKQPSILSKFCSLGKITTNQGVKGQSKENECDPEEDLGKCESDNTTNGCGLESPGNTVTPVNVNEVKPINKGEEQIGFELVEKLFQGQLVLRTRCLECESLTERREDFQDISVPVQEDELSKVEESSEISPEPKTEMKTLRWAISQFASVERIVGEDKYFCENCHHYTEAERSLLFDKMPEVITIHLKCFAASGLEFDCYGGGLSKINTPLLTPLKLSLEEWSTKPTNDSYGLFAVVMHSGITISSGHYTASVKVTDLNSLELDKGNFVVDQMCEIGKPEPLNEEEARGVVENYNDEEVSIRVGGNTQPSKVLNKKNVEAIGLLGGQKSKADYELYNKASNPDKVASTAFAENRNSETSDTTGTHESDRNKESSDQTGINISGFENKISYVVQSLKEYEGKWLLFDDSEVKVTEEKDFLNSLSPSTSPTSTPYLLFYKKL
How it was run: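 Enzyme-free wells gave the negative control, while test wells held 1nM USP1/UAF1 preincubated with compound for 15 min at room temperature. Ub-Rho at 150nM final started the reaction, and fluorescence at 480/540 nm was recorded kinetically.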

[5] = qHTS for Inhibitors of ATXN expression: Validation of Cytotoxic Assay (AID 588349)
How it was run: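 Read-out: ATP-based luminescence (CellTiter Glo) reflecting viability of HEK293 cells after 72 hr incubation at 37 degrees C with a concentration series of each compound.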

[6] = qHTS for Inhibitors of ATXN expression: Validation (AID 588378); note: series mostly up to about 57 µM; nearly all actives have a fitted effect of over 75% in size
How it was run: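 After a 2 h attachment and 24 h compound incubation, HEK293-ATXN2-FFLuc wells are read for fluorescence at 405 nm excitation/525 nm emission as a viability measure, then for Bright-Glo luminescence reflecting ATXN2 expression.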

[7] = target: DNA dC->dU-editing enzyme APOBEC-3G (Homo sapiens) (UniProt Q9HC16); assay: qHTS for inhibitors of Vif-A3G interactions: Validation (AID 588379)
DNA dC->dU-editing enzyme APOBEC-3G (Homo sapiens), sequence (Q9HC16 whole entry, looked up): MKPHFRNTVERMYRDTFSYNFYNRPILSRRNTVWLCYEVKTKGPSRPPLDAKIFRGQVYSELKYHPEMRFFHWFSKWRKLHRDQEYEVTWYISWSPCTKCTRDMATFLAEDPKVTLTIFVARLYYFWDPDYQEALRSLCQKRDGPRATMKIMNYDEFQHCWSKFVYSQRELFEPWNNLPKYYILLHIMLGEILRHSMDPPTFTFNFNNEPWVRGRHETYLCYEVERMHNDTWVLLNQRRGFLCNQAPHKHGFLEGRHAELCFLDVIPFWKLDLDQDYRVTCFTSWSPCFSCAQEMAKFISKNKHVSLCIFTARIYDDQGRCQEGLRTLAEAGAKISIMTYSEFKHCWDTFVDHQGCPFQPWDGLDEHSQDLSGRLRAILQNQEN
How it was run: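 HeLa cells stably expressing Vif and A3G-eYFP, 700 cells/well, incubated overnight at 37 deg C, then exposed to compound overnight at 37 deg C. Inhibition of Vif-mediated degradation read as increased yellow fluorescence (Ex 488/Em 500-530) by laser-scanning cytometry.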

[8] = target: Estrogen receptor (Homo sapiens) (UniProt P03372); assay: qHTS assay for small molecule antagonists of estrogen receptor alpha signaling (AID 588513; active = well fitted curve in the direction sought with a large enough effect in the signal ratio, with a control signal flat, not every such curve was filed as active; the % refers to the signal ratio)
Estrogen receptor (Homo sapiens), sequence (P03372 whole entry, looked up): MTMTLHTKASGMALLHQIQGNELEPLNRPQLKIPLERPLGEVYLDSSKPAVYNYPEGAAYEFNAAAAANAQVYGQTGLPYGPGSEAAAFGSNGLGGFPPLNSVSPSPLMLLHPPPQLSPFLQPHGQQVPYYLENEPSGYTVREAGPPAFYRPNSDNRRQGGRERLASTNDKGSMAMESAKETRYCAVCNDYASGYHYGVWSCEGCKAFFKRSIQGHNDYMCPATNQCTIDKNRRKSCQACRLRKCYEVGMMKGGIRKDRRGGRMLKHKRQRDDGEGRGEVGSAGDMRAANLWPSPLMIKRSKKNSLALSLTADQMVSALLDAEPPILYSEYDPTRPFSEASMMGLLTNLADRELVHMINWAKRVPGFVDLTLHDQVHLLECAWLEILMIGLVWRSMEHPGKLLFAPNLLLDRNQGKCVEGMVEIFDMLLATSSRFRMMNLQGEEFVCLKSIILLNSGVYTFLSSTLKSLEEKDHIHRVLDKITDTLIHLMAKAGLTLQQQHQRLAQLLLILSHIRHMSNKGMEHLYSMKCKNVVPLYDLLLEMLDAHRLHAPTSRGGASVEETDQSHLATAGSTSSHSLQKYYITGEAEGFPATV
How it was run: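 Antagonist-mode qHTS in ER-alpha-UAS-bla HEK 293 cells: compound titration, 0.5nM estradiol for 18 h, CCF4 fluorescence, Hill-derived IC50.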

[9] = target: Estrogen receptor (Homo sapiens) (UniProt P03372); assay: qHTS assay for small molecule agonists of estrogen receptor alpha signaling (AID 588514; calls by dose curve; note: nearly all actives have a fitted effect of over 70% in size)
How it was run: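 Cells were plated at 5000/well, incubated 4 hrs at 37 C, dosed with compound titration series, incubated 18 hrs at 37 C, loaded with CCF4 dye for 2 hrs at RT, then fluorescence was read.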

Measured: Potency

COCCOC(=O)C1=C(C)NC(C)=C(C(=O)OC/C=C/c2ccccc2)C1c1cccc([N+](=O)[O-])c1 (stereo not drawn)
inactive: [1] | [2] | [3]

CC(C)C(=O)c1c(C(C)C)nn2ccccc12
not listed: [8] | [9]
inactive: all other assays above

CC(C)NC[C@H](O)c1ccc(O)c(O)c1
not listed: [6] | [8] | [9]
inactive: all other assays above

C[C@](N)(Cc1ccc(O)cc1)C(=O)O
not listed: [7] | [8] | [9]
inactive: all other assays above

CC(CN(C)C)CN1c2ccccc2CCc2ccccc21 (stereo not drawn)
inactive: [1] | [2] | [3] | [4]

N=c1c[n+](N2CCOCC2)[n-]o1
not listed: [7] | [8] | [9]
inactive: all other assays above

CC(=O)OCC(=O)[C@@]1(O)CC[C@H]2[C@@H]3CCC4=CC(=O)CC[C@]4(C)[C@H]3C(=O)C[C@@]21C
not listed: [7] | [8] | [9]
inactive: all other assays above

NC1CCN(c2cccc(Cl)n2)CC1
not listed: [8] | [9]
inactive: all other assays above

CCN(CC)C(C)CN1c2ccccc2Sc2ccccc21 (stereo not drawn)
44.7 µM (active) and inactive: [4]
inactive: [1] | [2] | [3] | [5]

CC(C)(C)[C@]1(O)CCN2C[C@H]3c4ccccc4CCc4cccc(c43)[C@@H]2C1
not listed: [7] | [8] | [9]
inactive: all other assays above

CN(C)CC[C@@H](c1ccc(Cl)cc1)c1ccccn1
not listed: [7] | [8] | [9]
inactive: all other assays above

CC(C(O)c1ccc(O)cc1)N1CCC(Cc2ccccc2)CC1 (stereo not drawn)
inactive: [1] | [2] | [3] | [4]

CCN(CC)CCNC(=O)c1cc(Cl)c(N)cc1OC
not listed: [7] | [8] | [9]
inactive: all other assays above

CCN(CC)CCOC(=O)C1(C2CCCCC2)CCCCC1
inactive: [1] | [2] | [3] | [4]

COc1ccc(Cl)cc1C(=O)NCCc1ccc(S(=O)(=O)NC(=O)NC2CCCCC2)cc1
not listed: [8] | [9]
inactive: all other assays above

CC1=C(CC(=O)O)c2cc(F)ccc2/C1=C\c1ccc(S(C)=O)cc1 (stereo not drawn)
not listed: [8] | [9]
inactive: all other assays above

NC(N)=NCCC[C@H](N)C(=O)O
not listed: [8] | [9]
inactive: all other assays above

CN(C)CCOC(C)(c1ccccc1)c1ccccn1 (stereo not drawn)
not listed: [7] | [8] | [9]
inactive: all other assays above

CN(C)CCCN1c2ccccc2Sc2ccc(Cl)cc21
inactive: [1] | [2] | [3] | [4]

CC[C@H]1CN2CCc3cc(OC)c(OC)cc3[C@@H]2C[C@@H]1C[C@H]1NCCc2cc(OC)c(OC)cc21
inactive: [1] | [2] | [3]

O=C1N=C(O)CN1/N=C/c1ccc(-c2ccc([N+](=O)[O-])cc2)o1
not listed: [7] | [8] | [9]
inactive: all other assays above

CC1=C(CC(=O)O)c2cc(F)ccc2/C1=C\c1ccc(S(C)(=O)=O)cc1
not listed: [7] | [8] | [9]
inactive: all other assays above

CC1=C(/C=C/C(C)=C/C=C/C(C)=C/C(=O)O)C(C)(C)CCC1
active: [4] 79.4 µM
not listed: [8] | [9]
inactive: all other assays above

Nc1ncnc2c1ncn2[C@@H]1O[C@H](CO)[C@@H](O)[C@H]1O
not listed: [8] | [9]
inactive: all other assays above

OCc1cc(C(O)CNCCCCCCOCCCCc2ccccc2)ccc1O (stereo not drawn)
inactive: [1] | [2] | [3] | [4]

C[C@]12C[C@H](O)[C@H]3[C@@H](CCC4=CC(=O)CC[C@@]43C)[C@@H]1CC[C@@H]2C(=O)CO
not listed: [7]
inactive: all other assays above
